Pf growth 96h – Primary qHTS for delayed death inhibitors of the malarial parasite plastid, 96 hour incubation; AID 504834, 2011; Potency, µM (top dose mostly 28.7 µM), most hits filed as inhibitors; actives 6.9% (n = 320,000); P. falciparum luciferase reporter growth, 96 h
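Two-generation exposure (96 h) targets delayed-death phenotype. Reporter parasites carrying integrated firefly luciferase, in red cells at 2% hematocrit and 0.05% parasitemia final, kept at 37 C, 5% CO2; luminescence loss indicates inhibition.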
CHX counter – Cycloheximide Counterscreen for Small Molecule Inhibitors of Shiga Toxin; actives 12% (n = 300,000); cell reporter, cycloheximide protein synthesis inhibition counterscreen; max response, %; in the data active = max response mostly above about 13%, no sharp cut-off; inactive = mostly below about 14%; also: read at 38.3 µM for the half of the compounds with a filed dose
Shiga inhibitor – A qHTS for Small Molecule Inhibitors of Shiga Toxin; AID 2315, 2010; inhibition, % at 38.7 µM; actives 9.2% (n = 290,000); Vero cells, Shiga toxin protein synthesis inhibition reporter; in the data active = inhibition mostly above about 28%, no sharp cut-off; inactive = mostly below about 43%
NS1 inh – qHTS Assay for Inhibitors of Influenza NS1 Protein Function; Potency, µM (titrated, usually from 46.1 µM); actives 0.4% (n = 270,000); AID 2326, 2010; calls by dose curve; also: actives are rising curves; nearly all actives have a fitted effect of over 50% in size
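OD600 was taken as the measure of yeast growth restored by compound in an NS1-expressing S. cerevisiae strain. Cells had been washed out of glucose medium and diluted 1:100 into galactose -URA medium, pH 6.0.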
Pf growth 48h – Primary qHTS for delayed death inhibitors of the malarial parasite plastid, 48 hour incubation | actives 5.9% (n = 310,000) | AID 504832, 2011 | P. falciparum luciferase growth in erythrocytes, 48 h | Potency, µM (series often up to 28.7 µM), actives largely listed as inhibitors
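Parasite viability was followed by luminescence of a genomically integrated firefly luciferase. Cultures held 0.1% parasitemia at 2% hematocrit (final), incubated under 5% CO2 at 37 C.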
Of the large screens only hits and unclear results are named; the others gave an inactive call. Most compounds without a hit are left out; they make up all but 21% or so of the library. Unless noted, calls follow the shape of the dose curve; as a rule, active = well fitted inhibition curve with a large enough effect; inconclusive = small, poorly fitted or top-dose-only effect, or another doubt; inactive = no such curve, though single readings can be large or run the other way.

CC(Oc1ccc(Cl)cc1Cl)C(=O)NC(=S)N1CCc2ccccc21 (centres undefined)	none
O=C(N/N=C/c1cn(-c2ccccc2)nc1-c1cc2ccccc2o1)c1ccccc1Br	CHX counter 66, Shiga inhibitor 100
Cc1ccc(-c2nnc(SCC(=O)NNC(=O)COc3cccc4ccccc34)n2C)cc1	none
COC(=O)c1cc2oc(C)cc2n1CC(=O)Nc1ccc(C)c(C)c1	Pf growth 96h 1.65µM
NC(=O)CCCCC(=O)OCCCc1cccs1	Pf growth 96h 4.7µM
C/C(=N\NC(=O)c1cc(C)nc2ccccc12)c1ccncc1	none
O=C(CN(CCc1ccccc1)C(=O)c1csnn1)NCc1ccc(F)cc1	none
CN(CCNC(=O)c1ccc(N2CCCC2=O)cc1)CCc1ccccc1	Pf growth 96h 8.3µM, Pf growth 48h inconclusive
O=C(c1cc([N+](=O)[O-])ccc1Cl)N1CCN(c2ccccn2)CC1	Pf growth 96h inconclusive
CCOC(=O)C1CCN(C(=O)CCc2c(C)nc3ncnn3c2C)CC1	Pf growth 96h 14.7µM (no result: Pf growth 48h)
Nc1nc(-c2ccccc2Br)cs1	none
CCOC(=O)C1CCN(C(=O)Cn2c(=O)c3cccn3c3cccnc32)CC1	NS1 inh inconclusive
Cc1ccsc1C(=O)NCCc1nnc2ccccn12	CHX counter 31, Shiga inhibitor 72
c1sc2[n+](c1C13CC4CC(CC(C4)C1)C3)CCS2	Pf growth 96h 2.9µM, Pf growth 48h 2.3µM
Cc1c(C)c2c(OCC(=O)NCC(O)c3ccccc3)cc3c(c2oc1=O)CCC(C)(C)O3 (centres undefined)	Pf growth 96h 4.7µM, Pf growth 48h inconclusive
CC(=O)c1ccc(OCC(O)CN2C(C)CCCC2C)cc1 (centres undefined)	Pf growth 96h 8.3µM (no result: Pf growth 48h)
O=C(COc1cc2oc(=O)cc(-c3ccccc3)c2cc1Cl)NC(Cc1c[nH]c2ccc(O)cc12)C(=O)O (centres undefined)	none
COC(=O)c1c(-c2cccnc2)csc1NC(=O)c1cc(C)on1	CHX counter 63, Shiga inhibitor 83 (no result: Pf growth 96h)
CC1(C)Cc2ccccc2/C(=C/C(=O)N2CCCCCC2)N1	Pf growth 48h inconclusive (no result: Pf growth 96h)
COC(=O)c1cccc(-c2noc(-c3ccccc3F)n2)c1	none (no result: CHX counter, Shiga inhibitor, NS1 inh)
Cc1cc(=O)oc2c3c(cc(OCC(=O)NCC(=O)O)c12)OC(C)(C)CC3	none
Cc1cccc(C(=O)Nc2ccc3ccccc3c2)c1	CHX counter 52.4, Shiga inhibitor 91.6
O=C(c1ccc(S(=O)(=O)Cc2ccccc2F)c([N+](=O)[O-])c1)N1CCCCCC1	Pf growth 96h inconclusive, Pf growth 48h inconclusive (no result: NS1 inh)
COc1ccc(S(=O)(=O)n2ccc(C)n2)cc1C	none (no result: Pf growth 96h)
Cc1ccc2c(c1)c1c(n2CC(O)Cn2c(C)nc3ccccc32)/C(=N\O)CCC1 (centres undefined)	Pf growth 96h inconclusive, Pf growth 48h 12µM
Cc1cccc(NC(=O)CSc2ccc(-c3cccs3)nn2)c1C	CHX counter 13.3
OCc1cn(-c2ccccc2)nc1-c1ccc2c(c1)OCCO2	CHX counter 45, Shiga inhibitor 101
COC(=O)c1cc2occc2n1CC(=O)Nc1ccc(C)cc1C	none (no result: Pf growth 96h)
CN1CCC(OC(=O)COc2ccccc2)CC1	Pf growth 96h 12µM
O=C(CNC(=O)c1[nH]cnc1C(=O)NC(c1ccccc1)c1ccccc1)OCc1ccccc1	Pf growth 96h 1.85µM, NS1 inh inconclusive, Pf growth 48h inconclusive
O=C(c1ccco1)N(CCO)Cc1cc2cc3c(cc2[nH]c1=O)OCO3	none (no result: NS1 inh)
O=C(N/N=C/c1ccc(Cl)cc1Cl)C(=O)NC1CC1	Pf growth 96h inconclusive (no result: NS1 inh)
O=C(Nc1ccc(N2CCN(C(=O)c3ccc(Cl)cc3)CC2)cc1)c1cc2ccccc2o1	Pf growth 96h 5.9µM (no result: Pf growth 48h)
COc1ccccc1NC(=O)C(=O)/C=C(\O)c1ccccc1	CHX counter 47.8, Shiga inhibitor 63.6
Cc1n[nH]c(C)c1S(=O)(=O)N1CCN(C2CCCCC2)CC1	Pf growth 96h inconclusive

Compound activity deposited in PubChem BioAssay by National Center for Advancing Translational Sciences (NCATS).
